CSC inhib: cancer stem cell inhibition; 300,000 tested, 1.1% active; inhibition, % at 7.5 µM; AID 2717; cancer stem cell-like cells viability, luminescence; in the data active = inhibition above about 75%; tested in HMLE shEcad cells
SKKanGAS inh: inhibitors of SKKanGAS S. pyogenes growth in kanamycin (SK-promoter or general growth effect); inhibition, % at 7.5 µM; 300,000 tested, 1.3% active; BacTiter-Glo, 6 h; AID 1662;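 active = mean replicate score, as percent of positive control median, at least 50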;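 also: strain carries kanamycin resistance gene driven by streptokinase promoter and grows in 40 µg/ml kanamycin; loss of luminescence reflects streptokinase promoter inhibition or plain growth inhibition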
IEC-6 tox: kills IEC-6 intestinal cells in KLF5 counter-screen. IEC-6 cytotoxicity, luminescence viability. inhibition, % at 5 µM. 290,000 tested, 0.78% active. AID 1825
KLF5 inh: suppresses KLF5 promoter-driven expression. DLD-1 KLF5 promoter-luciferase reporter, luminescence. 290,000 tested, 0.23% active. inhibition, % at 5 µM;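 active = inhibition above a per-plate limit of that plate's mean compound inhibition plus 3 SD, cut at about 60% in these data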;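 also: higher means less KLF5 promoter-driven luciferase light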
aSyn UTR inh: MLPCN primary screen, SNCA 5' untranslated region; AID 1813; inhibition, % (tested at 7.5 µM); alpha-synuclein 5'UTR reporter, inhibitor activity; 300,000 tested, 0.82% active; in the data active = inhibition above about 60%;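 also: H4 neuroglioblastoma cells stably carrying SNCA 5'UTR luciferase fusion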
IEC-6 cytotox cf: IEC-6 cytotoxicity, confirmation assay; IEC-6 rat intestinal epithelial viability, luminescence; 1,900 tested, 63% active; shares compounds with IEC-6 tox; inhibition, % at 5 µM
Of the large screens only hits and unclear results are named; the others gave an inactive call (follow-up assays come after a bar, where shown). A selection: hits, their analogues and other compounds. The true share with any hit is near 3%. Rule as the data show it, unless noted: active = inhibition above about 22%; inactive = the rest.

O=C(Cc1cccs1)NNC(=S)NC(=O)c1ccc(F)c(F)c1	none
CC(NS(=O)(=O)c1ccc(Br)cc1)C(=O)NCCc1ccccc1 (stereo not given)	none
O=C(Nc1cc(S(=O)(=O)N2CCCCC2)ccc1N1CCOCC1)c1ccc(C(F)(F)F)cc1	none (no result: SKKanGAS inh, IEC-6 tox, KLF5 inh, aSyn UTR inh)
Cc1ccc(C)c(C(=O)c2ccccc2NC(=O)c2ccccn2)c1	none
O=C(COC(=O)CNS(=O)(=O)c1ccc(F)c(F)c1F)Nc1ccc(OC(F)F)cc1	none
CN(CCC#N)C(=S)Nc1ccc(S(=O)(=O)N2CCOCC2)cc1	none
COc1cc2[nH]c(=S)nc(NCc3ccc(Cl)cc3)c2cc1OC	IEC-6 tox 30 | IEC-6 cytotox cf 42
O=C(CSc1cccc[n+]1[O-])c1ccccc1Br	IEC-6 tox 85 | IEC-6 cytotox cf inactive
CCOC(=O)c1[nH]c(C)c(C(=O)Nc2ccccc2C)c1C	IEC-6 tox 56 (no result: CSC inhib) | IEC-6 cytotox cf 51
O=C(NCc1ccc(F)cc1)c1ccccc1OCc1ccccc1	none
CC(C)(C)c1ccc(-n2nc(C#N)c(Cl)cc2=O)cc1	IEC-6 tox 52 (no result: CSC inhib) | IEC-6 cytotox cf inactive
COc1ccc(C)cc1NS(=O)(=O)c1ccc(-c2cnc(C3CC3)o2)cc1	IEC-6 tox 90, aSyn UTR inh 102 (no result: CSC inhib) | IEC-6 cytotox cf 62
O=C(Nc1ccc(N2CCCC2)c(Cl)c1)c1ccc([N+](=O)[O-])o1	IEC-6 tox 71 (no result: CSC inhib, SKKanGAS inh, aSyn UTR inh) | IEC-6 cytotox cf 36
NC(=O)c1nsc(C(=O)N(CC(=O)NC2CCCC2)Cc2ccc3c(c2)OCO3)c1N	none (no result: CSC inhib)
Cc1cc(C)n(C(=O)Cn2nc(C)c(Br)c2C)n1	none
COc1cc(/C=N/Nc2snc(SC)c2C#N)ccc1O	IEC-6 tox 45 | IEC-6 cytotox cf 45
CCN(CC)c1ccc(-c2nc3cnccn3c2NC2CCCC2)cc1	none
CCCCn1c(=O)[nH]c(=O)c2c1nc(Cn1ncc(Cl)c(Cl)c1=O)n2CCC	IEC-6 tox 102 | IEC-6 cytotox cf 28
Cc1cccc(C)c1NS(=O)(=O)c1ccc(-c2cnc(C3CC3)o2)cc1	IEC-6 tox 94, aSyn UTR inh 103 (no result: CSC inhib) | IEC-6 cytotox cf 72
CC1CCCC(NC(=O)C2COc3ccccc3O2)C1C (stereo not given)	none (no result: SKKanGAS inh, IEC-6 tox, KLF5 inh, aSyn UTR inh)
Cc1ccccc1-c1ocnc1C(=O)Nc1ccccc1NC(=O)c1ccccn1	IEC-6 tox 23 | IEC-6 cytotox cf inactive
C/C(=N\NC(=O)c1ccccc1Cl)c1ccccn1	IEC-6 tox 41, aSyn UTR inh 82 | IEC-6 cytotox cf 66
CCCC[C@H](CN[C@@H](CNC)[C@H](C)CC)NCCC12CCC(CC1)C2	IEC-6 tox 39 | IEC-6 cytotox cf 102
Cc1ccc(C)c(Cn2c(C(=O)OC(C)C)cc3c2ccn3C)c1	IEC-6 tox 29 | IEC-6 cytotox cf inactive
Cc1ccc(N=Nc2c(N)[nH]n3c(=O)cc(C)nc23)cc1	IEC-6 tox 22 | IEC-6 cytotox cf inactive
CC(=O)c1cnc2ncnn2c1C	none
CCN1/C(=C/C=C/C=C/C=C/c2sc3ccccc3[n+]2CC)Sc2ccccc21	none
O=c1[nH]c(/C=C/c2ccc(Br)cc2)nc2ccccc12	none
OCCC1CN(Cc2cnc(-c3cccc4ccccc34)nc2)CCN1C1CCCCC1 (stereo not given)	none
N/C(=N\OC(=O)c1ccccc1)c1ccccn1	none
Cc1onc(-c2ccccc2Cl)c1C(=O)N1CCC(C)CC1	none (no result: CSC inhib)
COc1ccc(C(=O)N/N=C(\c2ccccc2)c2ccccn2)cc1	IEC-6 tox 28, aSyn UTR inh 107 | IEC-6 cytotox cf 65
CC(=O)N(Cc1ccc(F)cc1)c1cccc(C)c1C	none
COCCCNC(=O)c1nc2ccccc2c(=O)n1NC(=O)Nc1c(Cl)cccc1Cl	none
CNc1cc(C)nc(-n2nc(C)cc2C)n1	none
COc1ccc(Cc2nc(-c3ccc(NC(=O)c4cccnc4)cc3)no2)cc1	IEC-6 tox 31, aSyn UTR inh 75 | IEC-6 cytotox cf 90
O=c1cc(-c2ccc(O)cc2)oc2c1ccc1ccccc12	none (no result: SKKanGAS inh, IEC-6 tox, KLF5 inh, aSyn UTR inh)
O=C(O)c1ccccc1NC(=O)c1ccccc1Nc1ccccc1	IEC-6 tox 35 | IEC-6 cytotox cf inactive
COc1cccc(C(=O)Nc2ccc3c(cc2=O)[C@@H](NC(C)=O)CCc2cc(OC)c(OC)c(OC)c2-3)c1	IEC-6 tox 46 | IEC-6 cytotox cf 39
Cc1ccc2nc3cc([N+](=O)[O-])cc([N+](=O)[O-])c3cc2c1	none (no result: CSC inhib, SKKanGAS inh, aSyn UTR inh)
O=C(COC(=O)[C@@H]1CC(O)CN1S(=O)(=O)c1ccc2c(c1)OCCO2)NCc1ccc(F)cc1 (stereo not given in full)	none
COc1ccc(-c2csc(NC(=O)COC(=O)C3=COCCO3)n2)cc1	none
COc1cccc(Oc2cnc(N)nc2-c2ccc(OC)cc2O)c1	IEC-6 tox 45 (no result: CSC inhib) | IEC-6 cytotox cf 33
CCOc1c(Br)cc(CNc2ccc3c(c2)OCCO3)cc1OC	IEC-6 tox 76, aSyn UTR inh 97 | IEC-6 cytotox cf 54
Cc1ccc(CNC(=O)COC(=O)c2cccc(S(=O)(=O)N3CCCCC3)c2)cc1	none (no result: SKKanGAS inh, IEC-6 tox, KLF5 inh, aSyn UTR inh)
Cc1ccc(N(C)S(=O)(=O)c2ccc(-c3cnc(C4CC4)o3)cc2)cc1	IEC-6 tox 76, aSyn UTR inh 84 | IEC-6 cytotox cf 55
CCN1/C(=C/c2ccc3cc(C)ccc3[n+]2CC)Sc2cc(C)c(C)cc21	IEC-6 tox 39 (no result: CSC inhib, SKKanGAS inh, aSyn UTR inh) | IEC-6 cytotox cf 29
CCOC(=O)c1cc2c(ccn2C)n1CC(=O)N(Cc1ccccc1)c1ccccc1	IEC-6 tox 32 | IEC-6 cytotox cf inactive
O=C(N/N=C(\c1ccccc1)c1ccccn1)c1ccccc1Cl	SKKanGAS inh 66, IEC-6 tox 95, aSyn UTR inh 68 | IEC-6 cytotox cf 58
CN(Cc1ccccc1)C(=O)COC(=O)c1cc(NS(=O)(=O)c2cccs2)ccc1O	none
COC(=O)C(C(C)=O)C1=C/C(=N\S(=O)(=O)c2ccc(C)cc2)c2ccccc2C1=O (stereo not given)	none
CCCC(=O)N1CCN(c2ccc(NC(=O)c3ccc([N+](=O)[O-])o3)cc2)CC1	IEC-6 tox 90 (no result: CSC inhib) | IEC-6 cytotox cf 45
COc1ccc(C(=O)N/N=C(\C)c2ccccn2)cc1OC	CSC inhib 91, IEC-6 tox 40 | IEC-6 cytotox cf 99
CN(C)Cc1c(C(C)(C)O)[nH]c2ccc(C(F)(F)F)cc12	none (no result: SKKanGAS inh, IEC-6 tox, KLF5 inh, aSyn UTR inh)
CN1CCN(c2ccc(NC(=O)c3ccc(-c4ccc(Br)cc4)o3)cc2)CC1	IEC-6 tox 25 | IEC-6 cytotox cf inactive
CCc1cc(C(=O)NC2CCCN(Cc3ccccc3F)C2)n(C)n1 (stereo not given)	none (no result: CSC inhib)
CCCCCCCCCCCCCCCCn1cc[n+](C)c1	CSC inhib 79, SKKanGAS inh 114, IEC-6 tox 35, aSyn UTR inh 141 | IEC-6 cytotox cf 32
CC(C)=CCN1CCN(Cc2ccc(Sc3nncn3C)o2)CC1CCO (stereo not given)	none
Cc1ccc(S(=O)(=O)c2nc(-c3ccccc3Cl)oc2N(C)C)cc1	IEC-6 tox 24 | IEC-6 cytotox cf inactive
Cc1c(N/N=C(\C#N)C(=O)c2ccccc2)c(=O)n(-c2ccccc2)n1C	SKKanGAS inh 65, IEC-6 tox 39 (no result: CSC inhib) | IEC-6 cytotox cf 44
